Data from PubChem BioAssay (NCI).
This is part of a sample that, as a whole, favours compounds with a hit. Of some 83,000 tested, about 20% had one in any assay.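 Note: values are percent growth. 100 is the growth of untreated cells, values between 100 and 0 indicate rising inhibition; between -100 and 0 indicates cell death.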 Values without a mark were called inactive. Active and inactive are the calls of the source. Rule for the calls: active = growth percent below 10; inactive = the rest.

Legend:
Test in all cases: NCI-60 one-dose screen, 48 h (100 = growth as untreated, 0 = no growth, -100 = all killed)
Details in all cases: 10 µM unless noted
DU-145 prostate = system: DU-145 prostate
K-562 leukemia = system: K-562 leukemia
MALME-3M melanoma = system: MALME-3M melanoma
MDA-MB-231 breast = system: MDA-MB-231 breast
RXF 393 renal = system: RXF 393 renal
SF-268 CNS = system: SF-268 CNS
SF-295 CNS = system: SF-295 CNS
SF-539 CNS = system: SF-539 CNS
UACC-257 melanoma = system: UACC-257 melanoma
M14 melanoma = system: M14 melanoma
HCT-15 colon = system: HCT-15 colon
HT29 colon = system: HT29 colon
SNB-75 CNS = system: SNB-75 CNS
SNB-19 CNS = system: SNB-19 CNS
PC-3 prostate = system: PC-3 prostate
SK-MEL-5 melanoma = system: SK-MEL-5 melanoma
UACC-62 melanoma = system: UACC-62 melanoma
LOX IMVI melanoma = system: LOX IMVI melanoma
SK-MEL-28 melanoma = system: SK-MEL-28 melanoma
U251 CNS = system: U251 CNS

SMILES	growth (DU-145 prostate)	growth (K-562 leukemia)	growth (MALME-3M melanoma)	growth (MDA-MB-231 breast)	growth (RXF 393 renal)	growth (SF-268 CNS)	growth (SF-295 CNS)	growth (SF-539 CNS)	growth (UACC-257 melanoma)	growth (M14 melanoma)	growth (HCT-15 colon)	growth (HT29 colon)	growth (SNB-75 CNS)	growth (SNB-19 CNS) [%]	growth (PC-3 prostate)	growth (SK-MEL-5 melanoma)	growth (UACC-62 melanoma)	growth (LOX IMVI melanoma)	growth (SK-MEL-28 melanoma)	growth (U251 CNS)
CN[C@@]12CC3(C=CC(=O)C=C3)O[C@]1(Cc1ccc(OC)cc1)N(C)C(=O)N2	101%	13.1%	107%	110%	50.7%	96.7%	109%	45.3%	78.8%	63%	-47.9% (active)	8.19% (active)	74.3%	92.2	66.8%	77.1%	54.7%	10.3%	46.7%	
CCCCCCCCCCCCCCCC(=O)OCC1OC(n2cnc3c(=S)nc(N)[nH]c32)C(OC(=O)CCCCCCCCCCCCCCC)C1OC(=O)CCCCCCCCCCCCCCC (centres undefined)	39.8%	15.9%	82.6%	47.4%	164%	67.2%	21.1%	79.9%	88.7%	34.1%	55.1%	37.7%	78.2%		78.8%	96.7%	31.7%	21.7%	130%	83.7%
COc1ccc(-c2cc(C(=O)N=Nc3c(O)[nH]c4ccccc34)no2)cc1	104%	90.7%	102%	96.9%	102%	99.4%	102%	100%	114%	101%	104%	99.5%	66.5%	91.5	97.5%	98.9%	100%	99.7%	109%	
Cc1cc(-c2nc3ccccc3s2)ccc1NC(=O)COc1ccc(Cl)cc1	130%	93.7%	106%	96.9%	139%	109%	120%	105%	120%	100%	92.7%	101%	84.4%		83.2%	98.8%	96.1%	94.5%	114%	94.1%
O=C(O)c1ccc2c(c1Sc1ccccc1)C(=O)c1ccccc1C2=O	107%	112%	83.4%	90.1%	98.6%	101%	91.3%	84.5%	96.3%	107%	109%	96%	78.1%		88.3%	93.6%	87.5%	89.5%	139%	103%
CC1(C)CC(C(=O)OCCCCCCCCCCC[P+](c2ccccc2)(c2ccccc2)c2ccccc2)C(C)(C)N1O (centres undefined)	-85.3% (active)	-76.3% (active)	-68.3% (active)	-70.2% (active)	-68.8% (active)	-92.9% (active)	-71.3% (active)	-93.1% (active)	-77.1% (active)	-13.2% (active)	88.5%	-33.9% (active)	-57.9% (active)		-70.1% (active)	-97.6% (active)	-69.3% (active)	117%	-95.2% (active)	110%
O=c1c2c3c(sc2n2c(CCl)nnc2n1Cc1ccccc1)CCCC3	-11.9% (active)	-65.2% (active)	-71.4% (active)	-60.2% (active)	-39.1% (active)	-59.2% (active)	126%	-85.5% (active)	-53.6% (active)	-49.9% (active)	-89.4% (active)	-100% (active)	-61.3% (active)		-100% (active)	-96.1% (active)	-72.8% (active)	-100% (active)	-100% (active)	-99.2% (active)
COc1nc2c(cc1S(=O)(=O)c1ccccc1)CCc1c-2cnn1Cc1ccccc1	83.5%	38%	91.3%	59.1%	38.8%	82.2%	42%	73.7%	48.3%	75.9%	43.1%	13.9%	72.1%		38.3%	34.7%	52%	65.9%	92.3%	48.1%
NS(=O)(=O)c1ccc(Nc2nc3n[nH]c(Nc4ccccc4)c3c(=O)[nH]2)cc1	102%	96%	103%	97.7%	115%	97%	102%	97.1%	97%	94.2%	108%	101%	70.8%		92.1%	99%	105%	101%	111%	101%
CCOC(=O)c1c2ncccc2n2c(=O)n(-c3ccc(Cl)cc3)nnc12	112%	77.7%	95.7%	91.2%	104%	72.3%	9.85% (active)	47.8%	102%	81.1%	96.6%	108%	86.7%		95.6%	85.8%	46.6%	41.1%	115%	95.1%
OC(c1cc(-c2ccccc2)nc2ccc(Cl)cc12)C1CCCCN1 (centres undefined)	60.1%	-18.4% (active)	-41.3% (active)	-30.5% (active)	56.3%	60.7%	96.2%	67.5%	70.9%	-66.3% (active)	-12.3% (active)	-3.87% (active)	61.9%		49.4%	-5.63% (active)	-31.2% (active)	-83.2% (active)	-76.9% (active)	21.5%
COC1=CC(=O)C(OC)=C(OC)C1=O	106%	63.9%	92.1%	86%	111%	94.3%	99.3%	90.7%	107%	93.2%	102%	107%	90.1%		98.1%	97.5%	87.5%	84.6%	98.6%	100%
COCCCN=C(N)c1ccc(NC(=O)c2ccc(C(=O)Nc3ccc(C(N)=NCCCOC)cc3)cc2)cc1	148%	66.8%	75.5%	112%	142%	103%	93.7%	98.5%	121%	80.3%	118%	110%	86.4%		125%	78.3%	91%	120%	226%	99.1%
CCN(CC)Cc1cc(Nc2c3ccccc3nc3cc(Cl)ccc23)ccc1O	-16.2% (active)	-40.8% (active)	-91.4% (active)	-65.2% (active)	-91.4% (active)	-76.9% (active)	-38.3% (active)	-100% (active)	-94.8% (active)	-99.6% (active)	-28.6% (active)	-38.3% (active)	-100% (active)		-41.5% (active)	-100% (active)	-97.2% (active)	-86.5% (active)	-79.3% (active)	-51.6% (active)
COc1cc(-c2nc3ccccc3s2)ccc1NC(=O)COc1ccc(Cl)cc1	82.1%	74.9%	48.3%	45.9%	66.3%	29.4%	29%	26.7%	85.3%	60%	85.8%	34.9%	21.3%		49.8%	73.7%	36.1%	64.7%	58.6%	41.9%
CC(C)n1cc2c(N)ncnc2n1	128%	98.5%	86.3%	109%	115%	106%	102%	105%	121%	107%	106%	101%	81.6%		106%	108%	92.9%	108%	152%	106%
